Most compounds without a hit are left out; they make up all but 4.3% or so of the library.
MITF TRPM1 HTS – MITF TRPM1 promoter activation in melanoma cells. SK-MEL-5 TRPM1-promoter luciferase, 24 h; % of positive control, neutral wells = 0. 300,000 compounds, 0.75% hits. activation, % at 12.5 µM;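 active = mean activation of at least 80% with every replicate also reaching 80%; inconclusive = mean reaches 80% but some replicate falls short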;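 note: 0% = neutral control wells and 100% = parthenolide positive control wells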
esBAF inh – inhibitors of esBAF chromatin remodeling in mouse ES cells | Bmi1-luciferase knock-in reporter, 24 h; 100% = twice the neutral-well signal | reporter increase, % at 12.5 µM | 350,000 compounds, 2% hits | AID 602393; in the data active = activation above about 40%; inconclusive = no clear call, values can overlap the other calls;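 note: 0% = median of the plate's neutral control wells and 100% = double that signal; a rise in the Bmi1 reporter signal indicates esBAF inhibition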
AF4-AF9 inh – inhibitors of human MLL-AF4/AF9 interaction. P42568. AlphaScreen, biotin-AF4 peptide binding to FLAG-AF9. inhibition, % at 10 µM. 350,000 compounds, 0.47% hits;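 active = every replicate reaching a set inhibition limit, whatever the replicate mean, cut at about 25% in these data; inconclusive = mean inhibition reaches that limit but some replicates miss it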;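 note: 0% = plate neutral control median and 100% = total signal loss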
Target sequence (P42568 whole entry, looked up): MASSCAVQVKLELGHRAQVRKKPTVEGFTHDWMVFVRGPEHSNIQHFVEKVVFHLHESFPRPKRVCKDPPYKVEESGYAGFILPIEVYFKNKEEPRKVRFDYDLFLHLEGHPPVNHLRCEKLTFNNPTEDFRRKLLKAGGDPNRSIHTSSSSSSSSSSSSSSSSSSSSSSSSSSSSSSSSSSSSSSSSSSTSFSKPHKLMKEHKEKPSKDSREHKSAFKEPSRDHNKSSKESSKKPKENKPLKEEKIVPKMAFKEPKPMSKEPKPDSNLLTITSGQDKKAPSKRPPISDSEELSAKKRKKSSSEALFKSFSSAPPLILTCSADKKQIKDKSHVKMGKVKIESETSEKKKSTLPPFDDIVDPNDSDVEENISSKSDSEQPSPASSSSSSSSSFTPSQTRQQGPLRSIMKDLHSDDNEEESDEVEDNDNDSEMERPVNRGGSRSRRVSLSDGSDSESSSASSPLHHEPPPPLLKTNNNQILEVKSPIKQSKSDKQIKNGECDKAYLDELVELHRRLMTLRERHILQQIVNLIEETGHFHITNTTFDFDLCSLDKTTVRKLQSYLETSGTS
FGF22 binding-1 – shifts melting point of recombinant human FGF22. Q9HCT0. recombinant FGF22 thermal shift, SYPRO orange fluorescence; percent of sucrose octasulfate shift, DMSO zero. activity (Tm shift, normalised), % at 9.99 µM. 340,000 compounds, 1.5% hits. AID 651658;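 active = mean Tm shift, scaled 0 neutral to 100 positive control, at about 1.3% or above, every replicate too, limit read from the data; inconclusive = no clear call, values can overlap the other calls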
Target sequence (Q9HCT0 whole entry, looked up): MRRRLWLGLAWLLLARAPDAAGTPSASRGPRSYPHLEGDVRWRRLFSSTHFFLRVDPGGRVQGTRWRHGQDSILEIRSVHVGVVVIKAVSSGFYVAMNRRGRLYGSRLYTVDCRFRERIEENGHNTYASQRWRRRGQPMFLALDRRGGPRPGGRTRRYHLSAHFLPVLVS
Wnt bcat act – activators of Wnt/beta-catenin signaling; AID 743398; 300,000 compounds, 1.2% hits; Wnt/beta-catenin reporter cell assay, activator, plate reader; activation, % at 9.35 µM; in the data active = activation above about 30%, passing the limit was not always enough; inconclusive = no clear call, values can overlap the other calls;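 note: 0% = neutral control wells and 100% = positive control wells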
SMARCA2 act – SMARCA2 function activation, primary screen. MG213 cells, MMTV-luciferase reporter, dexamethasone, overnight. activation, % at 9.1 µM. 370,000 compounds, 1% hits. AID 652017; in the data active = activation above about 7.8%;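 note: 0% = vehicle wells and 100% = reference activator wells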
FGF22 binding-2 – binds human FGF22 shifting its melting temperature. shares compounds with FGF22 binding-1. recombinant FGF22 thermal shift, SYPRO orange fluorescence. thermal shift activity, °C (ΔTm) at 38 µM. 1,000 compounds, 2% hits;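 active = fitted rise in melting shift crosses a set limit at or below the top valid dose tested; inconclusive = flat fit at mid-level activity, or a poor quality fit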
TSA no protein – compound-only SYPRO artifact for FGF22 binders. AID 743019. compound-only SYPRO orange thermal shift counter-screen, no protein. AC50, µM (top dose mostly 38 µM). shares compounds with FGF22 binding-1. 1,000 compounds, 2% hits;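 active = rising signal whose fitted curve reaches the 0.54 level within the top valid dose, showing a melting point, actives reach about 13 µM in these data; inactive = the rest, including activity in the opposite direction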; note: value is where the raw curve crosses a fixed level and not half-maximal
* marks the source's active call; other numbers are inactive results; i = inactive; ? = inconclusive; · = not tested or not shown; [ ] = another dose, or the depositor's remark.

SMILES	MITF TRPM1 HTS	esBAF inh	AF4-AF9 inh	FGF22 binding-1	Wnt bcat act	SMARCA2 act	FGF22 binding-2	TSA no protein
CC(=O)N1[C@@H]2CN(S(=O)(=O)c3ccc(F)cc3)c3ccccc3[C@@H]2[C@@H]1CO	·	-3.9	-0.8	0.3	·	·	·	·
CCCNC(=O)N1C[C@@H](O)COC[C@H]2O[C@@H](CC(=O)N3CCN(C)CC3)CC[C@@H]21	·	-4.8	-2.6	0.4	·	·	·	·
C[C@H](CO)N1C[C@H](C)[C@H](CN(C)Cc2ccc(F)cc2)Oc2cc(C#CC3CC3)ccc2S1(=O)=O	·	-4.6	2.2	-0.1	·	·	·	·
C[C@H]1CN([C@@H](C)CO)C(=O)c2cc(NS(=O)(=O)c3cn(C)cn3)ccc2O[C@H]1CN(C)Cc1ccccc1	·	1.5	0.7	24.5*	·	·	-0.038	i
O=c1cc(-c2ccncc2)oc2ccccc12	·	-12.2	·	·	1.5	0.1	·	·
Cc1ccc(NC(=O)CN2C(=O)NC(Cc3c[nH]c4ccccc34)C2=O)cc1 (stereo not drawn)	-15.4	1.6	-1.7	1.7*	1.7	1.1	-0.524	i
NC(c1ccc(F)c(F)c1)c1nc(-c2cncnc2)cs1 (stereo not drawn)	·	-3.0	-5.5	37.9*	-1.2	-2.3	0.11	i
O=C(Nc1ccc(F)cc1)N[C@H]1CC[C@@H](CCn2cc(-c3ccccc3F)nn2)O[C@H]1CO	·	-3.3	-1.0	1.4*	·	·	-0.079	i
COc1cccc(NC(=O)CN(C)C(=O)c2cn(-c3ccccc3)nc2-c2cccs2)c1	6.0	4.5	-35.1	2.1*	-2.2	0.6	0.632	i
C[C@H]1CN([C@@H](C)CO)S(=O)(=O)c2ccc(-c3ccncc3)cc2O[C@H]1CN(C)C(=O)Nc1ccc(C(F)(F)F)cc1	·	-1.5	-1.6	2.0*	·	·	0.048	i
O=C(NC1CCCCC1)N1CC(=O)N2[C@H](C1)[C@@H](c1ccc(-c3cccc(F)c3)cc1)[C@@H]2CO	·	·	1.5	2.3*	·	·	-0.042	i
C[C@H]1CN([C@@H](C)CO)C(=O)c2cc(-c3ccccc3F)cnc2O[C@@H]1CN(C)C(=O)c1cnccn1	·	-6.6	-1.6	0.1	·	·	·	·
C/C=C/c1ccc2c(c1)O[C@@H](CN(C)C(=O)Nc1cccc(F)c1)[C@@H](C)CN([C@@H](C)CO)S2(=O)=O	·	2.6	6.1	1.5*	·	·	-0.824[42 µM]	i
Cc1ccccc1-c1cc2nc(NCc3ccccc3)n(C)c(=O)c2s1	·	-3.3	-1.2	-0.2	-0.4	-3.2	·	·
O=C(c1ccccc1F)N1CC[C@@H]2[C@H](CO)Nc3ccc(-c4ccc(F)cc4)cc3[C@@H]21	·	-7.8	-0.3	0.1	·	·	·	·
CCCNC(=O)N1CC(=O)N2[C@H](CO)[C@@H](c3ccc(-c4cccc(C)c4)cc3)[C@@H]2C1	·	·	-11.8	2.2*	·	·	0.222[42 µM]	i
CCOC(=O)C1CCCN(C(=O)c2cc3cc4ccc(OC)cc4nc3o2)C1 (stereo not drawn)	7.6	-7.3	·	·	·	·	·	·
COCC(=O)N1CC(=O)N2[C@H](CO)[C@H](c3ccc(Br)cc3)[C@H]2C1	·	·	-3.6	1.6*	·	·	0.074	i
COCC#Cc1cnc2c(c1)C(=O)N([C@H](C)CO)C[C@@H](C)[C@@H](CN(C)C(=O)Cc1ccccc1)O2	·	3.5	-2.6	-0.2	·	·	·	·
COc1cc(OC)cc(C(=O)Nc2ccc(S(=O)(=O)Nc3nc(C)cc(C)n3)cc2)c1	-10.1	-3.3	-2.1	1.4*	-1.9	-3.6	0.05	i
O=C(CN1C(=O)NC(Cc2c[nH]c3ccccc23)C1=O)Nc1ccc(Br)cc1F (stereo not drawn)	12.0	0.2	2.8	2.3*	1.0	-0.5	-0.207	i
Cc1cc(C(=O)Nc2cccc3ccccc23)n(-c2ccccc2)n1	-6.4	-8.0	-2.3	3.2*	-0.2	-0.5	0.139	i
COc1ccc(S(=O)(=O)Nc2cccc3c2O[C@@H](CN(C)C(=O)Nc2ccccc2)[C@H](C)CN([C@@H](C)CO)C3=O)cc1	·	-1.6	-14.5	0.0	·	·	·	·
O=[N+]([O-])c1ccc(F)c(CN2CCN(c3ncc(Cc4ccccc4)cn3)CC2)c1	·	·	0.5	-0.3	-1.2	-4.4	·	·
CCOc1cc(-c2nc(C)c(C(C)=O)n2O)ccc1OCC(=O)Nc1ccc(F)cc1	12.9	·	-1.6	2.7*	-1.3	-3.5	-0.026	i
SMILES	MITF TRPM1 HTS	esBAF inh	AF4-AF9 inh	FGF22 binding-1	Wnt bcat act	SMARCA2 act	FGF22 binding-2	TSA no protein
COc1ccc(-n2cnnc2SCC(=O)Nc2cc(S(=O)(=O)N3CCCCC3)ccc2C)cc1	0.5	·	·	·	-0.7	-1.6	·	·
COc1ccccc1CNC(=O)Cn1cccc1C(=O)c1ccccc1	29.0	30.8	-4.1	-0.2	3.0	2.9	·	·
CN1/C(=C\C=C(/C#N)C(=O)Nc2ccc(Cl)cc2)C(C)(C)c2ccccc21	-4.0	·	·	·	-4.7	4.8	·	·
CC(=O)c1c(C)nc(-c2ccc(OCC(=O)Nc3ccc(F)cc3)cc2)n1O	0.1	10.7	2.4	2.3*	-2.5	0.6	-0.138	i
O=C(NN1C(=O)CSC1=S)C(=O)NN1C(=O)CSC1=S	-12.4	2.3	-8.6	2.4*	-3.8	3.7	-0.042	i
N#C/C(=C\c1ccc(OC(=O)c2ccccn2)cc1)C(N)=O	-2.1	·	·	·	0.1	-0.4	·	·
Cc1noc(NS(=O)(=O)c2ccc(NC(=O)c3cccc(S(=O)(=O)N(C)c4ccccc4)c3)cc2)c1C	2.6	-4.2	2.1	1.6*	-4.4	3.9	-0.168	i
O=C(Nc1ccccc1F)N1C[C@H]2[C@@H](c3ccccc31)[C@@H](CO)N2C(=O)c1ccccn1	·	12.2	-21.4	-1.4	·	·	·	·
C/C=C/c1ccc2c(c1)[C@H]1[C@H](CCN1S(=O)(=O)c1ccccc1F)[C@H](CO)N2	·	8.6	·	-0.4	·	·	·	·
O=C(Cc1cccnc1)N1CC(=O)N2[C@H](C1)[C@@H](c1ccc(C3=CCCC3)cc1)[C@@H]2CO	·	·	-1.9	·	·	·	·	·
CCS(=O)(=O)NCCNc1ccc([N+](=O)[O-])cc1	-14.3	1.0	1.4	1.5*	-1.7	-4.5	-0.069	i
O=C(Nc1cccc2ccccc12)c1cccc([N+](=O)[O-])c1	-3.1	5.1	-2.3	1.7*	1.0	-1.3	0.084	i
COc1cc(/C=N/NC(=O)c2ccncc2)ccc1Oc1ccc([N+](=O)[O-])cn1	-2.6	3.8	-1.3	0.2	-1.3	-2.4	·	·
O=C(C[C@@H]1CC[C@@H]2[C@H](COC[C@@H](O)CN2C(=O)Nc2cccc(Cl)c2)O1)NCC1CCCCC1	·	5.0	-0.8	13.8*	·	·	0.033	i
